Five compounds from PubChem BioAssay (NCATS) can be followed below.

Assay [1] addresses Cytochrome P450 1A2 (Homo sapiens) (UniProt P05177). Nature of the assay: p450-cyp1a2 (AID 410; calls by dose curve; further: potency means the concentration at half of the fitted maximal effect). In short, it runs like this:
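Human CYP1A2 (20nM) demethylated Luciferin-ME at its Km (100uM) in 100mM KPO4. After 10 min compound preincubation, NADPH regeneration ran the reaction 60 min at room temperature. Luciferin was read by luminescence, normalized to 57 uM furafylline.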

Assay [2] concerns the target Glucocorticoid receptor (Homo sapiens) (UniProt P04150). Description: GR-GFP Redistribution (AID 450;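 active means compounds whose dose series gives a full or clear partial fitted curve of increased nuclear translocation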; further: potency means the concentration at half of the fitted maximal effect). As to conditions: U2OS GR-GFP nuclear translocation, laser cytometry, 2 h.
Assay [3] has the same target. Nature of the assay: GR-EFC Redistribution (AID 451; calls by dose curve; further: potency means the concentration at half of the fitted maximal effect). As to conditions: CHO-K1 GR-EFC translocation, beta-gal luminescence, 2 h. An outline of the steps:
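CHO-K1 cells stably expressing nuclear-localized β-gal enzyme acceptor and GR fused C-terminally to the enzyme donor fragment; ligand-driven nuclear translocation restores β-gal by complementation. Compounds titrated up to 46 uM final, 2 h at 37 °C; luminescence read.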

Assay [4] deals with Cytochrome P450 2D6 (Homo sapiens) (UniProt P10635). Description: qHTS Assay for Inhibitors and Substrates of Cytochrome P450 2D6 (AID 891). Further: potency means the concentration at half of the fitted maximal effect; nearly all actives have a fitted effect of over 60% in size. In short, it runs like this:
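Human CYP2D6 (5 nM) with 30 uM Luciferin-ME EGE (at Km) in 100 mM KPO4, compound preincubated 10 min, then NADPH regeneration system for 60 min at room temperature. Luciferin read by luminescence; normalized to 1.43 uM quinidine.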
For orientation: Quantitative high-throughput screening tests each substance at several concentrations.

Assay [5] concerns the target DNA dC->dU-editing enzyme APOBEC-3G (Homo sapiens) (UniProt Q9HC16). Nature of the assay: qHTS for inhibitors of Vif-A3G interactions: Validation (AID 588379). Further: 0% is about no effect. An outline of the steps:
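HeLa cells stably expressing Vif and A3G-eYFP, 700 cells/well, incubated overnight at 37 deg C, then exposed to compound overnight at 37 deg C. Inhibition of Vif-mediated degradation read as increased yellow fluorescence (Ex 488/Em 500-530) by laser-scanning cytometry.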

The test system of assay [6] is Zika virus NS2B-NS3 protease. Nature of the assay: Primary screen GU AMC qHTS for Zika virus inhibitors (AID 1347154).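 Further: 0% = no-inhibitor control and -100% = no-enzyme control; nearly all actives have a fitted effect of over 70% in size.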 An outline of the steps:
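Unlinked Zika NS2B hydrophilic domain/NS3 protease domain noncovalent complex (25 nM final) in 10 mM Tris-HCl pH 8.0, 0.01% Tween 20, with AMC peptide substrate. Fluorescence (ex 340, em 450 nm) change over 15 min, room temperature; percent inhibition fitted to 4-parameter Hill equation.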

Assay [7] concerns the target Calcium and integrin-binding protein 1 (Homo sapiens) (UniProt Q99828). Description: Primary qHTS for Identification of Calcium Integrin Binding Protein 1 (CIB1) Competitor (AID 1508620).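 Further: GST tagged CIB1 binding a fluorescein labelled alphaIIb integrin peptide tracer; top concentration of the series differs between compounds; on the % scale 0 is the no-effect control and ±100 the full control effect.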 In short, it runs like this:
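Fluorescence polarization competition: CIB1-GST (1 uM final) preincubated with compound 15 min at room temperature, then FITC-labeled alphaIIb peptide (100 nM final) added for another 15 min. Polarization read at Ex 480/Em 540.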

Assay [8] is described as follows: Primary qHTS for small molecule stabilizers of the endoplasmic reticulum resident proteome: Secreted ER Calcium Modulated Protein (SERCaMP) assay (AID 1508630). Further: on the % scale 0 is the no-effect control and ±100 the full control effect. In short, it runs like this:
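GLuc-SERCaMP-expressing SH-SY5Y cells, pretreated 16 h with compound, are challenged with thapsigargin to empty ER calcium stores; after 4 h, coelenterazine is added directly to the medium and luminescence is imaged.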

A short description of assay [9]: qHTS to identify inhibitors of the type 1 interferon - major histocompatibility complex class I in skeletal muscle: primary screen against the NCATS Mechanism Interrogation Plate v5.0 (MIPE) Libary (AID 1347411).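 Further: plate controls were vehicle for no effect and reference inhibitor for full effect; nearly all actives have a fitted effect of over 65% in size.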 An outline of the steps: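 Immortalized human C25cl48 myoblasts with HiBit knocked into endogenous HLA-B*08:01 were stimulated with 4.0 ng/ml IFN-beta and exposed to compounds (11-point 1:3 titration, top 46 uM final) for 24 hrs at 37 C; HiBiT lytic luminescence measured.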

The nature of assay [10]: Primary qHTS for inhibitors of nuclear receptor binding SET domain protein 2 (NSD2) in an isogenic RCH-ACV NSD2 p.E1099K mutant (9B) (AID 1645876). Further: potency means the concentration at half of the fitted maximal effect; nearly all actives have a fitted effect of over 70% in size.
Assay [11] is described as follows: Primary qHTS for inhibitors of nuclear receptor binding SET domain protein 2 (NSD2) in an RCH-ACV wild type WT cells (2C) (AID 1645877). Further: potency means the concentration at half of the fitted maximal effect; nearly all actives have a fitted effect of over 70% in size.
Assay [12] addresses Glutathione peroxidase 1 (Homo sapiens) (UniProt P07203). Nature of the assay: Primary qHTS Assay for Inhibitors of Recombinant Selenoprotein Glutathione Peroxidase 1 (GPX1) (AID 1845191). Further: nearly all actives have a fitted effect of over 65% in size. In short, it runs like this: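 Recombinant GPX1 (10 nM final) was preincubated with compound for 30 min at room temperature, then reacted with 1 mM GSH, 0.5 mM CHP, 0.5 mM NADPH and 100 nM glutathione reductase; NADPH fluorescence (340/450 nm) was read at 0 and 15 min.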

For assay [13], the target named is Phospholipid hydroperoxide glutathione peroxidase GPX4 (Homo sapiens) (UniProt P36969). Nature of the assay: Primary qHTS Assay for Inhibitors of Recombinant Selenoprotein Glutathione Peroxidase 4 (GPX4) (AID 1845192). Further: series mostly up to about 50 µM; on the % scale 0 is the no-effect control and ±100 the full control effect; nearly all actives have a fitted effect of over 65% in size. As to conditions: outcome: dose series up to 50 µM unless noted. In short, it runs like this: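 GR-coupled readout: 100 nM GR, 1 mM GSH, 0.5 mM NADPH; NADPH fluorescence (ex 340/em 450 nm) read at t=0 and after 15 min RT. GPX4 200 nM, preincubated 30 min with compound; substrate 0.5 mM CHP.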
Sequence of Phospholipid hydroperoxide glutathione peroxidase GPX4 (Homo sapiens) (P36969 whole entry, looked up): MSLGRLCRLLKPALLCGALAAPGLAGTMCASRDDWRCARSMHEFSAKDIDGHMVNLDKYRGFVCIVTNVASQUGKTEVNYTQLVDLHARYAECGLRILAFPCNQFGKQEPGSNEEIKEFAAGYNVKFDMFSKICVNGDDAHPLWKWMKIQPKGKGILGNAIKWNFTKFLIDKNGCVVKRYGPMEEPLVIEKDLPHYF

A short description of assay [14]: qHTS drug screen for cell cycle checkpoint inhibitors in PARPi-resistant BRCA-mutant ovarian cancer cell lines. (AID 1963452; calls by dose curve). The following applies: PEO1/OlaR viability, CellTiter-Glo luminescence, 96 h, stronger effect = lower value. An outline of the steps:
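PEO1, PEO4 and PEO1/OlaR ovarian cancer cells, 600 per well, exposed 96 h at 37C to a dilution series. Viability read by CellTiter-Glo luminescence, normalized to DMSO and empty wells; activity summarized as Z-AUC.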

A short description of assay [15]: Validation of Assay for Modulators of Lamin A Splicing (AID 1459; active means well fitted curve in the direction sought with a large enough effect in the signal ratio; the % refers to the signal ratio;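 further: cells exposed to compound for two days before reading; 0% is about no effect; ratio rise marks activators and ratio drop marks inhibitors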). In short, it runs like this: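 HeLa S3 lamin A-EGFP/DsRed2 stable clone, 600 cells/well, Opti-MEM 2% FBS; compounds by pin tool; 48 hrs, 37 °C/5% CO2; Acumen 488 nm scan, objects 10-100 um; GFP/RFP intensity ratio.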
The target of assay [16] is DNA repair nuclease/redox regulator APEX1 (Homo sapiens) (UniProt P27695). Description: qHTS Validation Assay for Inhibitors of the Human Apurinic/apyrimidinic Endonuclease 1 (APE1) (AID 1705;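 further: TAMRA fluorescence gain over two minutes as APE1 cuts a quenched THF abasic duplex; series mostly up to about 57 µM; on the % scale 0 is the no-effect control and ±100 the full control effect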). An outline of the steps: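 qHTS, 1536-well. APE1 + cpd 15 min RT → 50 nM TAMRA/BHQ-2 THF-abasic dsDNA substrate → kinetic fluorescence, 3 reads/60 s; delta(read3−read1) = reaction progress. No-enzyme buffer = negative control.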
Sequence of DNA repair nuclease/redox regulator APEX1 (Homo sapiens) (P27695 whole entry, looked up): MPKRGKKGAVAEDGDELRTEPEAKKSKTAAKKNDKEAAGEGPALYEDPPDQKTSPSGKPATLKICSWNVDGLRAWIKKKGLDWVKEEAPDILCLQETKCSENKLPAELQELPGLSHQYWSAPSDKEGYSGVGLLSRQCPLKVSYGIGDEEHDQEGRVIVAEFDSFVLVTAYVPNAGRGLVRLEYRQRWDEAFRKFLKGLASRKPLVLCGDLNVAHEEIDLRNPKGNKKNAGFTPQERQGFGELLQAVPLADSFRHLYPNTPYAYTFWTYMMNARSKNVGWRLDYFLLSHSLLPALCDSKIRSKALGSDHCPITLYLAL

Assay [17] in a line: qHTS for differential inhibitors of proliferation of Plasmodium falciparum line 7G8 (AID 1815).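 Further: potency means the concentration at half of the fitted maximal effect; parasite growth measured after three days of incubation.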
A short description of assay [18]: qHTS for differential inhibitors of proliferation of Plasmodium falciparum line GB4 (AID 1816).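 Further: potency means the concentration at half of the fitted maximal effect; parasite growth measured after 72 h incubation.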 The following applies: Potency: Plasmodium falciparum GB4 proliferation inhibition.
The nature of assay [19]: qHTS for differential inhibitors of proliferation of Plasmodium falciparum line 3D7 (AID 1876). Further: potency means the concentration at half of the fitted maximal effect.
Assay [20] can be described thus: qHTS for differential inhibitors of proliferation of Plasmodium falciparum line D10 (AID 1877).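 Further: potency means the concentration at half of the fitted maximal effect; parasites grown with compound for 72 h before DNA staining.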
A short description of assay [21]: qHTS for differential inhibitors of proliferation of Plasmodium falciparum line Dd2 (AID 1882). Further: potency means the concentration at half of the fitted maximal effect; nearly all actives have a fitted effect of over 65% in size. The following applies: Potency: Plasmodium falciparum Dd2 proliferation inhibition. In short, it runs like this: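 SYBR Green I DNA fluorescence read-out, ex 485/em 535 nm. Signals were normalized to 0.29 uM artemisinin and DMSO wells, then corrected using vehicle-only plates flanking each stack. Parasite growth ran 72 h in erythrocytes before lysis.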

The nature of assay [22]: qHTS for differential inhibitors of proliferation of Plasmodium falciparum line W2 (AID 1883).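 Further: potency means the concentration at half of the fitted maximal effect; parasites grown with compound for 72 h before lysis and staining.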 The following applies: Potency: Plasmodium falciparum W2 proliferation inhibition.
The nature of assay [23]: qHTS for differential inhibitors of proliferation of Plasmodium falciparum line HB3 (AID 1886).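 Further: potency means the concentration at half of the fitted maximal effect; parasites grown with compound for 72 h before SYBR Green readout.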 As to conditions: Potency: Plasmodium falciparum HB3 proliferation inhibition.
The target of assay [24] is ATP-dependent DNA helicase Q1 (Homo sapiens) (UniProt P46063). Description: qHTS Validation Assay for Inhibitors of RecQ-Like Dna Helicase 1 (RECQ1) (AID 2353).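 Further: plate controls were DMSO vehicle for no effect and enzyme-free control for full effect.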 In short, it runs like this: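 50 nM RECQ1T1 preincubated 15 min with compound in Tris pH 8.0 buffer with MgCl2, DTT, Tween-20 and 2.5 ug/ml poly(dI-dC); started with 200 nM TAMRA/BHQ-2 forked duplex and 2 mM ATP. Unwinding read as fluorescence (525/598 nm), two reads 2 h apart.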

Assay [25] has as its target M-phase phosphoprotein 8 (Homo sapiens) (UniProt Q99549). Description: qHTS Validation Assay for Inhibitors for MPP8 Chromodomain Interactions with Methylated Histone Tails (AID 488949).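 Further: 50 nM MPP8 with 50 nM peptide preformed then compounds added for 30 min; AlphaScreen signal from MPP8 chromodomain bound to biotinylated H3K9me3 peptide; top concentration of the series differs between compounds; on the % scale 0 is the no-effect control and ±100 the full control effect; nearly all actives have a fitted effect of over 55% in size.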 In short, it runs like this:
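50 nM MPP8 + 50 nM b-H3K9me3 peptide, PBS pH 7.4/0.01% Tween-20, 30 min RT; + cpd 30 min RT; + AlphaScreen donor/Ni-chelate acceptor beads 10 ug/mL final, 30 min dark; luminescence read.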

Assay [26] concerns the target Thyrotropin receptor (Homo sapiens) (UniProt P16473). Description: qHTS Assay for Antagonists of the Thyroid Stimulating Hormone Receptor (AID 488980). Further: series mostly up to about 58 µM; 0% is about no effect. In short, it runs like this:
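Readout is cAMP by HTRF competition between cellular cAMP and cAMP-d2 for a cryptate-labelled antibody. Antagonism was assessed in TSHR-transfected HEK293 cells stimulated with 4 nM TSH (EC80, final) in the presence of RO 20-1724.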

For assay [27], the target named is Thyrotropin-releasing hormone receptor (Homo sapiens) (UniProt P34981). Nature of the assay: qHTS for Small Molecule Agonists and Allosteric Enhancers of Human TRH Receptor: Validation Screen for Agonists (AID 493127;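 active means calcium activation more than 3 SD above the typical response in the agonist read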;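 further: intracellular calcium rise by fluo-8 fluorescence before TRH EC20 addition; 0% is about no effect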). As to conditions: TRH receptor agonist cell assay; at 2 µM; stronger effect = higher value. An outline of the steps: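 TRHR-expressing cells were plated overnight in serum-containing medium, then loaded with fluo-8 calcium dye at room temperature for 30 min–1.5 h. After a 10 s baseline, compound was pin-transferred and calcium fluorescence (ex 480/em 530) read kinetically for agonist response.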
Sequence of Thyrotropin-releasing hormone receptor (Homo sapiens) (P34981 whole entry, looked up): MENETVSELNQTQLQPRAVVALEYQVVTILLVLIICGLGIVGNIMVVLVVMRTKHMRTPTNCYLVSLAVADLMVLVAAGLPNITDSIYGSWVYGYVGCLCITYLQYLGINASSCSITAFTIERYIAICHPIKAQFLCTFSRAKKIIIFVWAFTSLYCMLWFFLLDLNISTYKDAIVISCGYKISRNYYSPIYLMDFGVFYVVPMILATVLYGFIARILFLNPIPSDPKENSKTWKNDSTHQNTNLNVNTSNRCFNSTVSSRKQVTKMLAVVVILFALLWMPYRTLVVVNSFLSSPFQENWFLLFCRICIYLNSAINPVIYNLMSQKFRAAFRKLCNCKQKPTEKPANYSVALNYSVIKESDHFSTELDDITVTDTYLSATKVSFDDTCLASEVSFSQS

In assay [28] the target is Galactokinase (Homo sapiens) (UniProt P51570). Nature of the assay: qHTS Validation Assay for Inhibitors of Human Galactokinase (GALK) (AID 493189). Further: 0% is about no effect. An outline of the steps:
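5 nM GALK / 100 uM galactose / 35 uM ATP, 20 mM HEPES pH8.0, 5 mM MgCl2, 60 mM NaCl, 1 mM DTT, 0.01% BSA (final). RT 1 h; Kinase-Glo Plus luminescence.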

The target of assay [29] is Voltage-gated inwardly rectifying potassium channel KCNH2 (Homo sapiens) (UniProt Q12809). Nature of the assay: qHTS Assay for Small Molecule Inhibitors of the Human hERG Channel Activity (AID 588834).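 Further: potency means the concentration at half of the fitted maximal effect; lower thallium flux fluorescence means stronger hERG block; nearly all actives have a fitted effect of over 50% in size.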 An outline of the steps: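 hERG-BacMam U2OS, 2000 cells/well; 0.7X FluxOR loading 1 hr RT dark; cpd ~10 min 37 °C; stim buffer; FDSS fluorescence 2 min @ 1 s; AC50 Hill fit.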
Sequence of Voltage-gated inwardly rectifying potassium channel KCNH2 (Homo sapiens) (Q12809 whole entry, looked up): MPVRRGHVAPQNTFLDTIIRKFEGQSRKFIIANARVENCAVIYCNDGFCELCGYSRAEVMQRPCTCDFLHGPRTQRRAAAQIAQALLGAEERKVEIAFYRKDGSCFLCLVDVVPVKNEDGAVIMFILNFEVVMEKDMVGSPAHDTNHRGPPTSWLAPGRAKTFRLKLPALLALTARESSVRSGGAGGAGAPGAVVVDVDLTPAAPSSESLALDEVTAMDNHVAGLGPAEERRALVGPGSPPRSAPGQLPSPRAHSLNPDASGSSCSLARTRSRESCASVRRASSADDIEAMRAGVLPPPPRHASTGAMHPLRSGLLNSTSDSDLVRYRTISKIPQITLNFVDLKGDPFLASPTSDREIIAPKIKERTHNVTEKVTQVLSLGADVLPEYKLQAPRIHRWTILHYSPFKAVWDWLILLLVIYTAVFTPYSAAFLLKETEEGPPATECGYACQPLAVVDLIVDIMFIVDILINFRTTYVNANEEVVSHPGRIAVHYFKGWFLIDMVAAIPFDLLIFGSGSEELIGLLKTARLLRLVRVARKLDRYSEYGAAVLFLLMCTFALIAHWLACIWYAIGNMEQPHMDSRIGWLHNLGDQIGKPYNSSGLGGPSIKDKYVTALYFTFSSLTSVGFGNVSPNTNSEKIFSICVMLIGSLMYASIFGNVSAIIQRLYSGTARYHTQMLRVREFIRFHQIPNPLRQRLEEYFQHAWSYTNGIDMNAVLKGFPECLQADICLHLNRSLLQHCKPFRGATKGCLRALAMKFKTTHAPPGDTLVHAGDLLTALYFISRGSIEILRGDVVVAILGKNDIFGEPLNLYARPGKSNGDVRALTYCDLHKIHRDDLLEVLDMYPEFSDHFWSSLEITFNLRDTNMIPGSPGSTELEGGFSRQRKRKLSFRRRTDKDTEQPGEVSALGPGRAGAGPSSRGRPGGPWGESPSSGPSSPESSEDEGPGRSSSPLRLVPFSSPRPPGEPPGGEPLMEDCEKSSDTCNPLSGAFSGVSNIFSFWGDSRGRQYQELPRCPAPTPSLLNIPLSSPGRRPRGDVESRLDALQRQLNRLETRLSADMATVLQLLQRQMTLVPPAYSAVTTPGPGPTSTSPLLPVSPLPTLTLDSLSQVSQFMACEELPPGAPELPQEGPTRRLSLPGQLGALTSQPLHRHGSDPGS

Records with an inconclusive call do not appear. Active and inactive are the calls of the source. Unless noted, the call rests on the fitted dose curve; in most records, active means well fitted curve in the direction sought with a large enough effect; inconclusive means small, poorly fitted or top-dose-only effect, or another doubt; inactive means no such curve, though single readings can be large; an effect the other way counts as inactive or inconclusive.

Sequence of Glucocorticoid receptor (Homo sapiens) (P04150 whole entry, looked up): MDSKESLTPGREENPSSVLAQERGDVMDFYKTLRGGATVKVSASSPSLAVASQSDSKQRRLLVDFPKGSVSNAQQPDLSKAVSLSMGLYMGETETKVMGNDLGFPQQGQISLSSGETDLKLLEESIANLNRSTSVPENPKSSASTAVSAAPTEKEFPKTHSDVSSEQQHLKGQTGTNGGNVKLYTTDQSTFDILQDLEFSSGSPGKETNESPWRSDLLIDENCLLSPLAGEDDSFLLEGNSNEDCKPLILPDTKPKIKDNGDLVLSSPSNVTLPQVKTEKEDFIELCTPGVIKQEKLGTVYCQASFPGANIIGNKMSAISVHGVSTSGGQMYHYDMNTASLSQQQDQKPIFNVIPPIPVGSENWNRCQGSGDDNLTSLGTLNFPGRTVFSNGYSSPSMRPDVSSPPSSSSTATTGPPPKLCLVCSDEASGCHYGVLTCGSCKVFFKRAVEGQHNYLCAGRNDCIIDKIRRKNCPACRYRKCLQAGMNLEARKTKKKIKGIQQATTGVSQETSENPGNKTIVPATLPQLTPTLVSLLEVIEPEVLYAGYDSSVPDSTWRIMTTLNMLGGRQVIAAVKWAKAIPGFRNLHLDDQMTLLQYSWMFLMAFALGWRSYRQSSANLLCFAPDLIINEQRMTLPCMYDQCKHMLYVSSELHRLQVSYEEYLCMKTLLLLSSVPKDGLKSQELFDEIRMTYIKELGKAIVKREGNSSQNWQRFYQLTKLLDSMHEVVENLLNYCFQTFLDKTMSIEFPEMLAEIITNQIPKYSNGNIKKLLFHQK
Sequence of Glutathione peroxidase 1 (Homo sapiens) (P07203 whole entry, looked up): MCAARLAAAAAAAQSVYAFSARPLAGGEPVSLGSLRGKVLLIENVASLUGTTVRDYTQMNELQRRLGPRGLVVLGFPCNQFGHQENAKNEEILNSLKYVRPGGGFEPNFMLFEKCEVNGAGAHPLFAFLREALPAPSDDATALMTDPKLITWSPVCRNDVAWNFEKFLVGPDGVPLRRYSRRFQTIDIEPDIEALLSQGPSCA
Sequence of DNA dC->dU-editing enzyme APOBEC-3G (Homo sapiens) (Q9HC16 whole entry, looked up): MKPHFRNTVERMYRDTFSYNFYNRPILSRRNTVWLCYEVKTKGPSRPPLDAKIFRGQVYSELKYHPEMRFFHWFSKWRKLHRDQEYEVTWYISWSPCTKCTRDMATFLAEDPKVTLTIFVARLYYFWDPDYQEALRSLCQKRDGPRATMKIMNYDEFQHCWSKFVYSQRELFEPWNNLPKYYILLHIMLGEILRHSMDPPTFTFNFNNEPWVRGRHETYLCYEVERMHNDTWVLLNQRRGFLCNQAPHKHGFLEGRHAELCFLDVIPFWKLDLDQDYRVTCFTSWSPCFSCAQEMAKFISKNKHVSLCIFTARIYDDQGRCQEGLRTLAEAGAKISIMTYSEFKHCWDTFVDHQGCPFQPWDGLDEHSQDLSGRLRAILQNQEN
Sequence of Calcium and integrin-binding protein 1 (Homo sapiens) (Q99828 whole entry, looked up): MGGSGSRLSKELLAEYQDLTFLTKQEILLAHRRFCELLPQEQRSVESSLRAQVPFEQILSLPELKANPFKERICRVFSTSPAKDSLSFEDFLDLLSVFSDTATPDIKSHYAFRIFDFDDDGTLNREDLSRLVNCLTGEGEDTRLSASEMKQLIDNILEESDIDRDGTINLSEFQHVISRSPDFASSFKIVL
Sequence of Cytochrome P450 1A2 (Homo sapiens) (P05177 whole entry, looked up): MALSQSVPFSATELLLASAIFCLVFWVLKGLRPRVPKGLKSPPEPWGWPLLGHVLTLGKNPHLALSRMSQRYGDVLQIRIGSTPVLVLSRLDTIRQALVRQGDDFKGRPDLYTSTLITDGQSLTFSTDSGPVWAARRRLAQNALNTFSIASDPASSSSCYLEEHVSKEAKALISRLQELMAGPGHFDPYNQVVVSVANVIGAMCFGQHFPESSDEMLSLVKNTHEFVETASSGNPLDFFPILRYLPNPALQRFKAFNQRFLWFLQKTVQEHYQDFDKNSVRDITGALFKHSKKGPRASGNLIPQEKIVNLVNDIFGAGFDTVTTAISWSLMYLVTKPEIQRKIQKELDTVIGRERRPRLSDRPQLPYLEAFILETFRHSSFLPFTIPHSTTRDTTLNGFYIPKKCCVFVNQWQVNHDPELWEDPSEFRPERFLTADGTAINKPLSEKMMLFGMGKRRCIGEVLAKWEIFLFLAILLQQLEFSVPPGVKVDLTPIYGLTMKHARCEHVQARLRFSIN
Sequence of Cytochrome P450 2D6 (Homo sapiens) (P10635 whole entry, looked up): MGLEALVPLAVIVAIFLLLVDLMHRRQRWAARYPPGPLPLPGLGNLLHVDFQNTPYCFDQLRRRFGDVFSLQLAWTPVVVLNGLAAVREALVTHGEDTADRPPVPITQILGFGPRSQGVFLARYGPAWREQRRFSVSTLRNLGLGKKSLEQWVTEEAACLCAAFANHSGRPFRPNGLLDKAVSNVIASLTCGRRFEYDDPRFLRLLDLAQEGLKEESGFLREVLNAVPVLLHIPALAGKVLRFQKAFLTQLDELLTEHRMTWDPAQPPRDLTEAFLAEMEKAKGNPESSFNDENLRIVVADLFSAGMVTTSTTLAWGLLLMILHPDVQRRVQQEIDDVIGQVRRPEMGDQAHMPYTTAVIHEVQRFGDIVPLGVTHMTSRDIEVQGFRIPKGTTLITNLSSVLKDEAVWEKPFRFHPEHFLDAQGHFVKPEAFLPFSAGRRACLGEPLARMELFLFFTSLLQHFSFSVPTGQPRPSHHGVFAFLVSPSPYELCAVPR

As to `COC(=O)c1ccccc1NC(=O)c1ccc(F)cc1`, the Potency in assay [1] is 0.2 µM (active); in assay [2] it was > 46 µM (inactive); in [3], > 46 µM (inactive); in [4], 5.01 µM (active). The Potency entry in assay [5], in [6] and in [8] was “inactive” each time. In assay [7], the outcome was inactive.
For `COc1ccc(S(=O)(=O)N(CCO)c2ccccc2CN(C)C/C=C/c2ccc(Cl)cc2)cc1`, the Potency result in [6], in assay [9], in assay [12] and in [13] was “inactive” in each case. Besides, the Potency was 7.42 µM (active) in assay [10] and 8.33 µM (active) in assay [11]. Besides, the Z-AUC in [14] is -0.289 (inactive); in assay [14] (measured here: PEO1 parental Z-AUC) it was -0.166; in [14] (measured here: PEO4 Z-AUC) it was 0.482.
Consider `FC(F)(F)c1cc(CO[C@H]2CCCN[C@H]2c2ccccc2)cc(C(F)(F)F)c1`, for which the Potency in [2] is > 46 µM (inactive); in assay [3], > 46 µM (inactive); in assay [17], 7.94 µM (active); in [18], 11.2 µM (active); in [19] it was 11.2 µM (active); in assay [20], 11.2 µM (active). Moreover, the Potency in [21] was 12.6 µM (active); in assay [22], 7.08 µM (active); in assay [23] it was 12.6 µM (active); in [29] it was 8.91 µM (active). In addition, the call in assay [15], in assay [26] and in assay [28] was inactive. Moreover, the Potency result in assay [16], in assay [24], in [25], in assay [5], in assay [6] and in [8] was “inactive” throughout. Besides, in assay [27], the activation was 2.81% (inactive).
In the case of `NC(C(=O)O)c1ccc(P(=O)(O)O)cc1` (centres undefined), the Potency result in assay [6] is “inactive”.
In the case of `CS/C(N)=C(C#N)/C(C#N)=C(\N)SC`, in [6], the Potency result was “inactive”.
